# Data taken from PubChem BioAssay (EPA / NIEHS).
# Activity calls are given as the source filed them. How the source made its calls: active means hit-call score of the fitted dose curve at least 0.9, where 1 is the maximum; inactive means score below 0.9.
# Read-out: Ezrin (EZR), EZR (gene 7430)
# Assay: LTEA_HepaRG_EZR: Life Technologies and Expression Analysis (LTEA) Assay for Ezrin (EZR) using HepaRG (AID 2283491)
# Conditions: mRNA level, 48 h; actives raise or lower the signal
# Method in brief: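 Read-out is EZR transcript level by qRT-PCR, normalized to three housekeeping genes and fitted bidirectionally against the DMSO control. Human HepaRG cells received test chemicals for 48 h at eight half-log concentrations up to 100 uM in 0.5% DMSO.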
# Cytochrome P450 3A7 (Homo sapiens), sequence (P24462 whole entry, looked up): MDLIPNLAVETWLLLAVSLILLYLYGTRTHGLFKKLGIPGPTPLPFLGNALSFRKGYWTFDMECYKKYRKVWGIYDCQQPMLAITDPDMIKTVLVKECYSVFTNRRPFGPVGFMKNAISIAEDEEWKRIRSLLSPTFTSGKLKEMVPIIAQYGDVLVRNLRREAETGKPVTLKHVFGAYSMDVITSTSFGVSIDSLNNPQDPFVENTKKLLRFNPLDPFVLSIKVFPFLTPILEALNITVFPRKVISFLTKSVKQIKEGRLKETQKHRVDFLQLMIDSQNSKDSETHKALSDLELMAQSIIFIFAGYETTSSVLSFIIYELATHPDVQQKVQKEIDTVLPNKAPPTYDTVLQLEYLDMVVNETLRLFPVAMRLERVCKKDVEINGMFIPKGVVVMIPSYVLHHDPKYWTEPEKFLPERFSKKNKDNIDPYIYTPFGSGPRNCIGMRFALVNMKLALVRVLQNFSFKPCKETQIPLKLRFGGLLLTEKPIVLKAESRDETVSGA
SMILES,outcome,AC50
Cc1c(COC(=O)[C@@H]2[C@H](/C=C(\Cl)C(F)(F)F)C2(C)C)cccc1-c1ccccc1,inactive,
Nc1c(Cl)c(Cl)nc(C(=O)O)c1Cl,inactive,
CC(C)NC(=O)N1CC(=O)N(c2cc(Cl)cc(Cl)c2)C1=O,inactive,
Cn1c(-c2ccccc2)cc(-c2ccccc2)[n+]1C,inactive,
COC(=O)c1c(C(F)F)nc(C(F)(F)F)c(C2=NCCS2)c1CC(C)C,inactive,
Clc1nc(Cl)nc(Nc2ccccc2Cl)n1,inactive,
COc1cc(OC)nc(NC(=O)NS(=O)(=O)c2ncccc2OCC(F)(F)F)n1,,0.239 µM (active)
Cc1cc(C)nc(Nc2ccccc2)n1,inactive,
O=c1n(Cl)c(=O)n(Cl)c(=O)n1Cl,inactive,
CSC(=O)c1c(C(F)F)nc(C(F)(F)F)c(C(=O)SC)c1CC(C)C,inactive,
C=C(C)CN(CC)c1c([N+](=O)[O-])cc(C(F)(F)F)cc1[N+](=O)[O-],inactive,
CCOc1cc(C(C)(C)C)ccc1C1COC(c2c(F)cccc2F)=N1 (configuration not stated),inactive,
O=C(Nc1ccccc1-c1ccc(Cl)cc1)c1cccnc1Cl,inactive,
COP(=O)(OC)O/C(C)=C/C(=O)N(C)C,inactive,
CC(C)Nc1nc(Cl)nc(NC(C)C)n1,inactive,
COP(=S)(OC)Oc1ccc([N+](=O)[O-])c(C)c1,inactive,
COP(=S)(OC)SCn1nnc2ccccc2c1=O,inactive,
C=CCOC(=O)C(C)(C)OC(=O)c1cc(-n2c(=O)cc(C(F)(F)F)n(C)c2=O)ccc1Cl,inactive,

SMILES,outcome,AC50
CNC(=O)N(C)c1nnc(C(C)(C)C)s1,inactive,
CCSC(=O)N1CCCCCC1,inactive,
CC(C)C1(C)N=C(c2ncccc2C(=O)O)NC1=O (configuration not stated),inactive,
Nc1cnn(-c2ccccc2)c(=O)c1Cl,inactive,
CC(C)N1C(=O)N(c2ccccc2)CSC1=NC(C)(C)C,,50 µM (active)
COC(=O)NS(=O)(=O)c1ccc(N)cc1,inactive,
Nc1c(Cl)c(F)nc(OCC(=O)O)c1Cl,inactive,
Clc1cccc(C(Cl)(Cl)Cl)n1,inactive,
Cc1cnc(C2=NC(C)(C(C)C)C(=O)N2)c(C(=O)O)c1 (configuration not stated),inactive,
CS(=O)(=O)c1ccc(C(=O)C2C(=O)CCCC2=O)c([N+](=O)[O-])c1,inactive,
O=C(O)c1c(Cl)ccc2cc(Cl)cnc12,inactive,
COC(=O)NC(=S)Nc1ccccc1NC(=S)NC(=O)OC,inactive,
CNC(=O)Oc1cccc2ccccc12,inactive,
COC(=O)N(C(=O)N1CO[C@@]2(C(=O)OC)Cc3cc(Cl)ccc3C2=N1)c1ccc(OC(F)(F)F)cc1,inactive,
CC(C)Oc1cccc(NC(=O)c2ccccc2C(F)(F)F)c1,inactive,
CN=C=S,inactive,
CCC(C)n1c(=O)[nH]c(C)c(Br)c1=O (configuration not stated),inactive,
CO/N=C(/C1=NOCCO1)c1ccccc1Oc1ncnc(Oc2ccccc2Cl)c1F,,0.973 µM (active)

# Read-out: Cytochrome P450 3A7 (Homo sapiens) (UniProt P24462)
# Assay: LTEA_HepaRG_CYP3A7: Life Technologies and Expression Analysis (LTEA) Assay for CYP3A7 using HepaRG (AID 2283492)
# Conditions: mRNA level, 48 h; actives raise or lower the signal
# Method in brief: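 Human HepaRG liver cells, 48 h post-plating, switched to serum-free induction medium and exposed in duplicate for 48 h. Dosing: 100 uM top, half-log dilutions, 8 points, 0.5% DMSO vehicle. Read-out: CYP3A7 mRNA, gain or loss fitted against DMSO baseline.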
SMILES,AC50,outcome
Cc1c(COC(=O)[C@@H]2[C@H](/C=C(\Cl)C(F)(F)F)C2(C)C)cccc1-c1ccccc1,4.87 µM (active),
Nc1c(Cl)c(Cl)nc(C(=O)O)c1Cl,,inactive
CC(C)NC(=O)N1CC(=O)N(c2cc(Cl)cc(Cl)c2)C1=O,,inactive
Cn1c(-c2ccccc2)cc(-c2ccccc2)[n+]1C,44.1 µM (active),
COC(=O)c1c(C(F)F)nc(C(F)(F)F)c(C2=NCCS2)c1CC(C)C,50 µM (active),
Clc1nc(Cl)nc(Nc2ccccc2Cl)n1,,inactive
COc1cc(OC)nc(NC(=O)NS(=O)(=O)c2ncccc2OCC(F)(F)F)n1,,inactive
Cc1cc(C)nc(Nc2ccccc2)n1,,inactive
O=c1n(Cl)c(=O)n(Cl)c(=O)n1Cl,,inactive
CSC(=O)c1c(C(F)F)nc(C(F)(F)F)c(C(=O)SC)c1CC(C)C,12.6 µM (active),
C=C(C)CN(CC)c1c([N+](=O)[O-])cc(C(F)(F)F)cc1[N+](=O)[O-],,inactive
CCOc1cc(C(C)(C)C)ccc1C1COC(c2c(F)cccc2F)=N1 (configuration not stated),,inactive
O=C(Nc1ccccc1-c1ccc(Cl)cc1)c1cccnc1Cl,,inactive
COP(=O)(OC)O/C(C)=C/C(=O)N(C)C,,inactive
CC(C)Nc1nc(Cl)nc(NC(C)C)n1,2.51 µM (active),
COP(=S)(OC)Oc1ccc([N+](=O)[O-])c(C)c1,,inactive
COP(=S)(OC)SCn1nnc2ccccc2c1=O,,inactive
C=CCOC(=O)C(C)(C)OC(=O)c1cc(-n2c(=O)cc(C(F)(F)F)n(C)c2=O)ccc1Cl,11 µM (active),

SMILES,AC50,outcome
CNC(=O)N(C)c1nnc(C(C)(C)C)s1,,inactive
CCSC(=O)N1CCCCCC1,,inactive
CC(C)C1(C)N=C(c2ncccc2C(=O)O)NC1=O (configuration not stated),,inactive
Nc1cnn(-c2ccccc2)c(=O)c1Cl,,inactive
CC(C)N1C(=O)N(c2ccccc2)CSC1=NC(C)(C)C,,inactive
COC(=O)NS(=O)(=O)c1ccc(N)cc1,,inactive
Nc1c(Cl)c(F)nc(OCC(=O)O)c1Cl,,inactive
Clc1cccc(C(Cl)(Cl)Cl)n1,,inactive
Cc1cnc(C2=NC(C)(C(C)C)C(=O)N2)c(C(=O)O)c1 (configuration not stated),,inactive
CS(=O)(=O)c1ccc(C(=O)C2C(=O)CCCC2=O)c([N+](=O)[O-])c1,,inactive
O=C(O)c1c(Cl)ccc2cc(Cl)cnc12,,inactive
COC(=O)NC(=S)Nc1ccccc1NC(=S)NC(=O)OC,4.46 µM (active),
CNC(=O)Oc1cccc2ccccc12,,inactive
COC(=O)N(C(=O)N1CO[C@@]2(C(=O)OC)Cc3cc(Cl)ccc3C2=N1)c1ccc(OC(F)(F)F)cc1,73.1 µM (active),
CC(C)Oc1cccc(NC(=O)c2ccccc2C(F)(F)F)c1,,inactive
CN=C=S,,inactive
CCC(C)n1c(=O)[nH]c(C)c(Br)c1=O (configuration not stated),,inactive
CO/N=C(/C1=NOCCO1)c1ccccc1Oc1ncnc(Oc2ccccc2Cl)c1F,12.4 µM (active),
